This note sets out measurements from PubChem BioAssay AID624255 (Broad Institute, 2012).

Values joined by “and” are separate entries in the source; they are usually repeats but may differ in a detail not shown here. Identical values can stand only once. About 4,600 (6%) of roughly 77,000 compounds were called active. Roughly 1% stayed inconclusive and do not appear here. This excerpt belongs to a sample that is enriched for actives. Values without a mark were called inactive.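 Rule for the calls: active = mean inhibition above about 93%, with at least 55% of replicates each passing it (limit read from the data, passing the limit was not always enough); inconclusive = only one of those two conditions holds; inactive = neither condition holds.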

The experiment can be described thus: T. cruzi intracellular proliferation inhibitors, primary screen, cell-based, beta-gal Tulahuen parasites, NIH3T3 host, luminescence (AID 624255). To be noted: T. cruzi beta-gal in NIH3T3, GalScreen luminescence, 90 h; at 8.34 µM; active compounds read high.
The inhibition is the relative decrease from the control value, in per cent. On to `O=C(Nc1ccc(C(F)(F)F)cc1)N[C@@H]1CC[C@H](CCNC(=O)c2ccccc2F)O[C@H]1CO`, for which the inhibition is -57%.

For `C[C@H]1CN([C@@H](C)CO)S(=O)(=O)c2ccc(-c3cccc(F)c3)cc2O[C@@H]1CN(C)C`, the inhibition is -32.3% and -49.6%.

Take `COc1ccc(S(=O)(=O)N(C)C[C@H]2Oc3c(NC(=O)Nc4cccc5ccccc45)cccc3C(=O)N([C@@H](C)CO)C[C@H]2C)cc1`: the inhibition is 128% (active).

Consider `C[C@@H]1CN([C@@H](C)CO)S(=O)(=O)c2ccc(C#CCC3CCCC3)cc2O[C@H]1CN(C)C(=O)CC1CC1`, for which the inhibition was 116% (active).

With `COC(=O)C[C@H]1C[C@@H]2c3cc(NC(=O)Nc4ccccc4)ccc3O[C@@H]2[C@@H](CO)O1`, the inhibition is 57.1%.

As to `CCCNC(=O)[C@@H]1[C@@H](CO)[C@@H]2Cn3c(cccc3=O)[C@H]1N2C(=O)Nc1cc(F)ccc1F`, the inhibition is 81.1%.

On to `Cc1ccccc1-c1ccc([C@@H]2[C@H](CO)N3CCCCN(S(=O)(=O)c4ccc(F)cc4)C[C@@H]23)cc1`, for which the inhibition was 112% (active).

For the compound `O=C([C@@H]1[C@@H](CO)[C@@H]2Cn3c(ccc(-c4ccccc4)c3=O)[C@H]1N2CCC(F)(F)F)N1CCCCC1`, the inhibition is 1.28%.

As to `C[C@H]1CN([C@@H](C)CO)C(=O)c2cc(C3=CCCC3)cnc2O[C@@H]1CN(C)C(=O)c1ccccc1`, the inhibition was -4.66%.

For the compound `CCS(=O)(=O)Nc1ccc2c(c1)C(=O)N(C)[C@@H]1CC[C@@H](CC(=O)N3CCCCC3)O[C@H]1CO2`, the inhibition is 54.2%.

On to `CC=Cc1ccc2n(c1=O)C[C@@H]1[C@@H](CO)[C@H](C(=O)N3CCc4ccccc4C3)N(C(=O)C3CCC3)[C@H]21` (mixture of isomers), for which the inhibition is 39.9%.

Regarding `O=C(Nc1ccc(F)cc1)N[C@H]1CC[C@H](CCn2cc(-c3ccc(F)cc3)nn2)O[C@@H]1CO`, the inhibition was -16.9%.

In the case of `CC(C)NC(=O)N1CCCCN2[C@H](CO)[C@H](c3ccc(C#C[C@H](C)O)cc3)[C@H]2C1`, the inhibition is 90.4%.

As to `C[C@@H]1CN([C@H](C)CO)S(=O)(=O)c2ccc(C#CC(C)(C)O)cc2O[C@@H]1CN(C)Cc1ccccc1`, the inhibition is 34.1%.

Regarding `COc1ccc(C#Cc2ccc([C@H]3[C@@H](CO)N4CCCCN(C(=O)Nc5ccccc5)C[C@H]34)cc2)cc1`, the inhibition is 80.4%.

In the case of `CCc1cnc(N2[C@H](C#N)[C@H](c3ccc(C4=CCCC4)cc3)[C@@H]2CO)s1`, the inhibition was 101% (active).

As to `CCC(=O)N(C)C[C@H]1Oc2cc(C#CCC(C)C)ccc2S(=O)(=O)N([C@H](C)CO)C[C@H]1C`, the inhibition is 41.2%.

Take `CCC(=O)Nc1ccc2c(c1)C(=O)N(C)[C@@H]1CC[C@@H](CC(=O)Nc3cccc(OC)c3)O[C@@H]1CO2`: the inhibition is -12.2%.
